Laboratory results published in PubChem BioAssay (NCATS).
Records with an inconclusive call do not appear. A number with no mark means an inactive call. Active and inactive are the calls of the source. Calls come from the whole dose curve; as a rule, active = well fitted cell-killing curve with a large enough effect; inconclusive = small, poorly fitted or top-dose-only effect; inactive = no such curve, though single readings can be large or run the other way. Numbered stars: 1 amine (or outer) side, 2 acyl side, 3 side chain; on linkers, the order of the positions; unused ones are H or OH. Bridge positions count the residues as written; N and C are the ends. Square brackets hold non-standard residues; d marks the D form. Peptide text beside a SMILES is read from it. I, II: the chains in the order shown. Actinocin(9to1) = Cc1c2oc3c(C)ccc(C(=O)[*:1])c3nc-2c(C(=O)[*:2])c(N)c1=O; NMeV = CN[C@H](C(=O)O)C(C)C; Sar = CNCC(=O)O

assay: qHTS of pediatric cancer cell lines to identify multiple opportunities for drug repurposing: Primary screen for SK-N-MC cells (AID 1347093); conditions: SK-N-MC viability, CellTiter-Glo luminescence, 48 h; series mostly up to 46 µM; activity change, negative = cytotoxic: at the top concentration
Source text: Drug repurposing or repositioning has been offered as a strategy for drug development in oncology programs. This approach has special potential for childhood cancers and other rare or orphan diseases, where the expected return on new drug development has been a disincentive to pharmaceuticals.
In this project we exploit the poly-pharmacology of drugs to discover new indications via phenotypic screening of a panel of 19 well-characterized cell lines derived from solid tumors seen in children and adolescents. The goal is to identify approved drugs with previously unrecognized anticancer properties that has the potential to reveal new mechanisms and biological processes involved in carcinogenesis or drug resistance. We employed a titration-based paradigm (quantitative high-throughput screening or qHTS), where all compounds were tested at multiple concentrations for their effect on cell viability. Concentration-response curves (CRCs) were derived directly from the primary screen, and both potency and efficacy values were used to identify compounds with robust bioactivity profiles. We screened the NIH Chemical Genomics Center (NCGC) Pharmaceutical Collection (NPC) and Mechanism Interrogation Plate (MIPE) small molecule collections of approved and investigational compounds against these cell lines; and measured metabolically active cells after 48 hours of compound treatment as a proxy for cell viability.
Assay Submitter: Nathalia J. Martinez, National Center for Advancing Translational Sciences, National Institutes of Health, Rockville, MD, USA; email: natalia.martinez@nih.gov
[1] Shen, M et al. Quantitative high-throughput phenotypic screening of pediatric cancer cell lines identifies multiple opportunities for drug repurposing. Oncotarget 2017 Dec 19;9(4):4758-4772. PMID 29435139.
The cells were obtained from University of North Carolina (UNC), Pediatric Preclinical Testing Program (PPT), and Coriell Institute (CI).
qHTS cell viability assay:
Cells were assayed in growth media at a density of 500-1,000 cells/well. Five microliters of cells were dispensed into 1,536-well, white, solid-bottom, TC-treated plates (Greiner Bio One) using a multidrop dispenser and incubated at 37 degrees C, 5% CO2, under a humidified atmosphere for 5 hours. Twenty-three nanoliters of compounds and controls (neutral control DMSO or positive control bortezomib at final concentration of 2.3 µM) were subsequently transferred by Kalypsys pintool. For primary screens, the MIPE collection was tested at 11-point dilutions (final concentrations range from 0.78 nM to 46 µM) and the NPC collection at 8-point dilutions (final concentrations range from 0.59nM to 46 µM). Compounds tested in follow-up screens were assayed at 11-point dilutions. Cells were incubated for 48 hours, followed by addition of 3 uL of CellTiter-Glo (Promega). After a 15 min incubation at room temperature, samples were analyzed for luminescence intensity using a ViewLux High-throughput CCD imager equipped with clear filters.
Potency is the fitted concentration of half-maximal effect.

| SMILES | Potency | activity change, negative = cytotoxic |
| --- | --- | --- |
| CN(C)/N=N/c1nc[nH]c1C(N)=O | 2.66 µM (active) |  |
| C[n+]1c2cc(N)ccc2cc2ccc(N)cc21 (tested in a mixture with another compound) | 8.41 µM (active) |  |
| Cc1c(C(N)=O)cc([N+](=O)[O-])cc1[N+](=O)[O-] |  | -12.9% |
| C[C@@H]1C[C@H]2[C@@H]3CCC4=CC(=O)C=C[C@]4(C)[C@@]3(F)[C@@H](O)C[C@]2(C)[C@H]1C(=O)CO |  | 9.13% |
| CCCCCCCCCCCCCCCC[N+](C)(C)CCN(Cc1ccc(OC)cc1)c1ncccn1 | 13.3 µM (active) |  |
| CCC(=O)c1c(O)cc(O)cc1O |  | -3.47% |
| CCC(C(=O)OCCN(CC)CC)c1ccccc1 (stereo not given) | 23.7 µM (active) |  |
| CC[N+](CC)(CCNC(=O)C(=O)NCC[N+](CC)(CC)Cc1ccccc1Cl)Cc1ccccc1Cl |  | -5.32% |
| Cc1onc(-c2c(Cl)cccc2Cl)c1C(=O)N[C@@H]1C(=O)N2[C@@H]1SC(C)(C)[C@@H]2C(=O)O |  | -10.1% |
| CC(C)(C)CC(C)(C)c1ccc(OCCOCC[N+](C)(C)Cc2ccccc2)cc1 | 5.96 µM (active) |  |
| Nc1ccc(/C=C/c2ccc(N)cc2S(=O)(=O)O)c(S(=O)(=O)O)c1 |  | -3.26% [at 0.597 µM] |
| NCCc1ccn[nH]1 |  | -19.7% |
| Cc1nc2n(c(=O)c1CCN1CCC(c3noc4cc(F)ccc34)CC1)CCC[C@H]2O |  | -13.7% [at 16.1 µM] |
| CC(C)(C)NC(=O)[C@@H]1CN(Cc2cccnc2)CCN1C[C@@H](O)C[C@@H](Cc1ccccc1)C(=O)N[C@H]1c2ccccc2C[C@H]1O |  | -15.1% |
| CCCC(=O)O[C@]1(C(=O)CO)CC[C@H]2[C@@H]3CCC4=CC(=O)CC[C@]4(C)[C@H]3[C@@H](O)C[C@@]21C |  | -19.9% |
| COc1cc(C(=S)N2CCOCC2)cc(OC)c1OC |  | 7.76% |
| Cc1cccc(C)c1NC(=O)CN1CCN(CCCC(c2ccc(F)cc2)c2ccc(F)cc2)CC1 |  | -8.16% |
| O=c1[nH]c(=O)n([C@H]2CCCO2)cc1F |  | 11.3% |
| CN1C(CCl)Nc2cc(Cl)c(S(N)(=O)=O)cc2S1(=O)=O (stereo not given) |  | -23.7% |
| COc1ccc(C2C(=O)c3ccccc3C2=O)cc1 |  | -2.36% |

| SMILES | Potency | activity change, negative = cytotoxic |
| --- | --- | --- |
| CC(C)(C(=O)c1cccnc1)c1cccnc1 |  | -16.5% |
| NC(CO)(CO)CO |  | 5.28% |
| CNCC[C@@H](Oc1ccccc1C)c1ccccc1 |  | -15% |
| CC1=C(C(=O)OC(C)C)C(c2cccc([N+](=O)[O-])c2)C(C(=O)OC2CN(C(c3ccccc3)c3ccccc3)C2)=C(N)N1 (stereo not given) | 6.68 µM (active) |  |
| CC(O)(P(=O)(O)O)P(=O)(O)O |  | -6.45% |
| NC(=O)CC[C@@H]1NC(=O)[C@H](Cc2ccccc2)NC(=O)[C@H](Cc2ccc(O)cc2)NC(=O)CCSSC[C@@H](C(=O)N2CCC[C@H]2C(=O)N[C@@H](CCCN=C(N)N)C(=O)NCC(N)=O)NC(=O)[C@H](CC(N)=O)NC1=O |  | -44.1% |
| CC(=O)OCC(=O)[C@@]1(O)[C@H](C)C[C@H]2[C@@H]3CCC4=CC(=O)C=C[C@]4(C)[C@@]3(F)[C@@H](O)C[C@@]21C |  | -5.19% |
| Cc1c2oc3c(C)ccc(C(=O)N[C@@H]4C(=O)N[C@H](C(C)C)C(=O)N5CCC[C@H]5C(=O)N(C)CC(=O)N(C)[C@@H](C(C)C)C(=O)O[C@@H]4C)c3nc-2c(C(=O)N[C@@H]2C(=O)N[C@H](C(C)C)C(=O)N3CCC[C@H]3C(=O)N(C)CC(=O)N(C)[C@@H](C(C)C)C(=O)O[C@@H]2C)c(N)c1=O (I: T[dV]P[Sar][NMeV] / II: T[dV]P[Sar][NMeV]; ester I:1-I:C, II:1-II:C; linker I:N-II:N via Actinocin(9to1)) | 0.0027 µM (active) |  |
| OC[C@H]1O[C@H](O[C@]2(CCl)O[C@H](CCl)[C@@H](O)[C@@H]2O)[C@H](O)[C@@H](O)[C@H]1Cl |  | -12.5% |
| Nc1ccc(C(=O)Nc2ccccc2N)cc1 | 3.76 µM (active) |  |
| COc1cccc2c1C(=O)c1c(O)c3c(c(O)c1C2=O)C[C@@](O)(C(C)=O)C[C@@H]3O[C@H]1C[C@H](N)[C@H](O)[C@H](C)O1 | 0.0841 µM (active) |  |
| CC(C)(CO)[C@@H](O)C(=O)NCCCO |  | -8.15% |
| Clc1ccc2c(c1)CCc1cccnc1C2=C1CCNCC1 |  | -47.5% |
| N[C@@H](CCC(=O)N[C@@H](CS)C(=O)NCC(=O)O)C(=O)O |  | -15.3% [at 16.1 µM] |
| CCN1CCCC1=O |  | 9.7% |
| CC(C)COC(=O)c1ccc(N)cc1 |  | 6.41% |
| Cc1ccc(Nc2c(F)cccc2Cl)c(CC(=O)O)c1 |  | -4.53% |
| COc1cc(C=C2CCC/C(=C\c3ccc(O)c(OC)c3)C2=O)ccc1O | 0.335 µM (active) |  |
| CC1(C)OC[C@@H](COC(=O)CCc2ccc(OC[C@@H](O)CNCCNC(=O)N3CCOCC3)cc2)O1 |  | -8.54% |
| COc1cccc2c1C(=O)c1c(O)c3c(c(O)c1C2=O)C[C@@](O)(C(=O)CO)C[C@@H]3O[C@H]1C[C@H](N)[C@H](O)[C@H](C)O1 | 0.668 µM (active) |  |
